# Screening data deposited in PubChem by National Center for Advancing Translational Sciences (NCATS).
# Only some compounds are listed: those with a hit (about 7.1% of all), similar ones and a draw of the others.
# PINK1 expr mod: A Quantitative High throughput Screen to Identify Chemical Modulators of PINK1 Expression | PINK1 immunofluorescence, high-content cytometry, 24 h | Potency, µM (top dose mostly 76.6 µM), inactives show top-dose activation (PINK1 increase), actives largely listed as activators | actives 0.2% (n = 410,000) | AID 624263, 2012; active means well fitted activation curve with a large enough effect; inconclusive means small, poorly fitted or top-dose-only effect; cell line not stated here; further: potency means the concentration at half of the fitted maximal effect; % of control where 0% means no effect; nearly all actives have a fitted effect of over 65% in size
#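 Decision-based qHTS: stable cells, 24 h exposure to five compound concentrations, CCCP as control. Fixed cells stained for PINK1 plus nuclear, mitochondrial and cell markers, cytometer read.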
# IL1B secr inh: qHTS for Inhibitors of Inflammasome Signaling: IL-1-beta AlphaLISA Primary Screen | actives 4.7% (n = 360,000) | activity change, % at 57.5 µM | THP-1 LPS/ATP IL-1B secretion, AlphaLISA, 16 h; hits give low values; in the data active means activity change below about -50%; inconclusive means mostly about -30% to -49%; further: on the % scale 0 is the no-effect control and ±100 the full control effect
#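 Secreted IL-1B measured by AlphaLISA bead assay after 16 h compound exposure of THP-1 cells; compounds (final up to 57.5 uM) added 1 h before LPS (250 ng/mL) and ATP (1.25 mM) stimulation; lower signal means less secretion.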
# ATXN2 expr inh: Primary qHTS for Inhibitors of ATXN expression. actives 0.72% (n = 360,000). HEK-293 ATXN2-luciferase reporter, luminescence, 24 h. Potency, µM (highest dose often 57 µM), inactives show at the highest dose activity change, negative = inhibition, hits mostly inhibitors; further: potency means the concentration at half of the fitted maximal effect; on the % scale 0 is the no-effect control and ±100 the full control effect; nearly all actives have a fitted effect of over 55% in size
#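 qHTS (up to 57 uM final) was run with 24 h compound exposure of reporter cells at 37 °C. Each well was multiplexed: SteadyGlo luminescence measured ATXN2-luciferase expression after a fluorogenic Gly-Phe-AFC viability readout (25 uM final).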
# MCF10A rereplic: A quantitative high throughput screen for small molecules that induce DNA re-replication in MCF 10a normal breast cells; actives 2.9% (n = 350,000); MCF 10A DNA re-replication, Hoechst nuclear intensity, 48 h; Potency, µM (highest dose often 46.1 µM), for the others: at the highest dose activity, positive = re-replication, actives largely listed as activators; AID 624296, 2012; further: potency means the concentration at half of the fitted maximal effect; % of control where 0% means no effect; nearly all actives have a fitted effect of over 50% in size
# SW480 rerep: A quantitative high throughput screen for small molecules that induce DNA re-replication in SW480 colon adenocarcinoma cells. AID 624297, 2012. SW480 DNA re-replication, Hoechst DNA content imaging, 48 h. Potency, µM (highest dose often 46.1 µM), for the others: at the highest dose re-replication activation, actives largely listed as activators. actives 1.8% (n = 340,000); further: potency means the concentration at half of the fitted maximal effect; % of control where 0% means no effect; nearly all actives have a fitted effect of over 55% in size
#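 Image-based read-out: total Hoechst fluorescence of nuclei (405 nm excitation, 500-530 nm emission), with hits raising the fraction of high-intensity nuclei. SW480 colon cells incubated 48 hr with compounds at 37 C.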
# S2 tox: Viability Counterscreen for Primary qHTS for Inhibitors of ATXN expression | actives 0.49% (n = 400,000) | S2 cells (HEK-293 line with an ATXN2-luciferase reporter) viability, CellTiter-Fluor protease fluorescence, 24 h | Potency, µM (top dose mostly 56.7 µM), hits mostly cytotoxic | AID 651635, 2014; further: potency means the concentration at half of the fitted maximal effect; nearly all actives have a fitted effect of over 40% in size
# * = called active by the depositor; i = inactive; ? = inconclusive; . = no result given; [ ] = another dose, or the depositor's remark. Unless noted, the call rests on the fitted dose curve; in most records, active means well fitted curve in the direction sought with a large enough effect; inconclusive means small, poorly fitted or top-dose-only effect, or another doubt; inactive means no such curve, though single readings can be large; an effect the other way counts as inactive or inconclusive.
SMILES,PINK1 expr mod,IL1B secr inh,ATXN2 expr inh,MCF10A rereplic,SW480 rerep,S2 tox
CCCOc1cccc(C(=O)N(Cc2sccc2C)C2CCS(=O)(=O)C2)c1 (centres undefined),-1%,.,.,.,.,.
CCC(C)NC(=O)c1cn(CC)c2ccc(S(=O)(=O)N3CCc4ccccc4C3)cc2c1=O (centres undefined),0%,.,?,.,.,?
COc1ccc(CN2CCN(C(=O)c3cccc4ccccc34)CC2)cc1Br,0%,-65*,-31%,19%,-4%,i
NC(=O)CSc1ncc(-c2ccc([N+](=O)[O-])cc2)[nH]1,-2%,1,35%,-29%,-26%,i
Cc1ccc(C(C)C)c(OCC(O)CN2CCc3ccccc3C2)c1 (centres undefined),-1%,-101*,?,?,?,?
OC(CNCc1ccccn1)c1ccccc1 (centres undefined),0%,15,6%,2%,-5%,i
Cc1ccccc1Oc1nc2c(C)cccn2c(=O)c1/C=C(\C#N)C(=O)Nc1c(C)n(C)n(-c2ccccc2)c1=O,1%,?,-19%,21µM*,?,i
CC1=NN(C(N)=S)C(=O)C1N=Nc1ccc(Cl)cc1 (centres undefined),1%,5,63%,9%,18µM*,i
CCCNc1nc(-c2ccccc2)c(C(=O)OCC)cc1C#N,6%,23,-9%,12µM*,16µM*,i
CCOC(=O)c1cc(-c2ccccc2)n[nH]1,0%,1,9%,1%,-1%,i
CCOc1cccc2sc(N(CCN(C)C)C(=O)c3ccc4ccccc4c3)nc12,1%,-101*,-14%,8%,-16%,i
O=C(NC(c1cccnc1)c1ccc2c(c1)OCO2)C1CCN(CCOc2ccc(Cl)cc2Cl)CC1 (centres undefined),1%,-68*,?,.,.,?
COc1ccccc1-c1ccc(SCc2ccccc2F)nn1,1%,-60*,97%,4%,1%,i
Oc1ccc(C[C@H]2CNC(=S)N2CC2CCCN2C[C@H](Cc2ccc(O)cc2)N2C[C@H](Cc3ccccc3)N(CC3CCCCCC3)C2=S)cc1 (some centres undefined),1%,-66*,-27%,?,11%,i
CC(C)COc1ccc(C(=O)CCN2CCCCC2)cc1,1%,0,-23%,12µM*,?,i
COc1ccccc1N=c1scc(-c2ccc3c(c2)NC(=O)CO3)n1CC1CCCO1 (centres undefined),2%,0,?,?,4%,i
COc1ccc(C(CNC(=O)CSc2ccccc2F)N2CCOCC2)cc1 (centres undefined),0%,-3,-1%,11%,-132%,i
CCOc1ccc(C(=O)NC(=S)Nc2cccc(S(=O)(=O)NC3=NCCC3)c2)cc1,3%,0,.,2.6µM*,?,i
O=C1NC[C@H](Cc2ccccc2)N(C[C@@H]2CCCN2C[C@H](Cc2ccccc2)N2C[C@H](Cc3ccccc3)N(CCc3ccccc3)C(=O)C2=O)C1=O,9%,-70*,?,.,.,?
COc1cc(C2=NOC(C(=O)NCc3cccs3)C2)cc(OC)c1OC (centres undefined),6%,0,-17%,10µM*,6.5µM*,i
O=C(NCC1Cc2cc(-c3cnc4ccccc4c3)cc(F)c2O1)c1cnsn1 (centres undefined),9%,.,.,.,.,?
CCOc1ccc(N2C(=O)CC(Sc3nc(C)cc(C)c3C#N)C2=O)cc1 (centres undefined),.,-8,8%,2%,-2%,i
CC1(C)CCCN(C(=O)c2ccc3c(c2NCCO)C(=O)c2ccccc2C3=O)C1,0%,-65*,-17%,?,-2%,.
O=[N+]([O-])c1ccc(-c2nc(NCc3ccccc3)c3ccccc3n2)cc1,2%,12,-16%[11.3 µM],?,-7%,i
N#Cc1c(Cl)nsc1NN,1%,-64*,-17%[11.3 µM],16%,0%,i
COC(=O)c1cc(CNC(=O)c2ccc(N3CCCC3)c([N+](=O)[O-])c2)ccc1OC,1%,-9,8%,-34%,-4%,i
